Structures are written as SMILES. The whole screen tested about 69,000 compounds, of which about 8,600 (12%) showed an effect of 50% or more. Shown is part of a subset that was picked to be rich in strong results.

The experiment relates to Plasmodium berghei. Kind of experiment: Screen against P. berghei liver stage (PbLuc), transformed with Luciferase, at 10uM. The class given is functional, HepG2. To be noted: tested at 10 uM.
Take `CSc1ccccc1NC(=O)N1C[C@@H](N(C)C)[C@H](c2ccc(C)cc2)C1`: the INHIBITION turned out to be -5.38%.
Then `CC(c1ccncn1)N(C)S(=O)(=O)NCc1ccccc1` (stereo not given), with 4.65%.
To `COc1ccccc1OCC(=O)NCC(C)(O)C1CC1` (stereo not given) belongs -3.51%.
For `O=C(NCCO)c1cc(-c2ccc3c(c2)CCO3)n[nH]1`, the INHIBITION is on record as 5.85%.
Regarding `NC(=O)c1cnn2c1NCC(CNCCCc1ccccc1)C2` (stereo not given), the INHIBITION worked out at 6.35%.
Then `COC1CC2(CCN(Cc3ccc4c(c3)OCO4)CC2)C1`, with 37.4%; and `O=C(C1CC1)N1CCC2(CC1)CNCc1ccccc12`, with 74.8%; and `COc1ccccc1CC1CCCN(CC(=O)NC2CC2)C1` (stereo not given), with -25.9%.
With `COCCCN1CCN(CCOC)C(C)C1` (stereo not given), the INHIBITION was -23.8%.
In the case of `Cc1cc(NC(=O)CCNC(C)(C)c2nc(C)c(C)s2)no1`, the INHIBITION is reported as 53.8%.
Take `O=C(NCc1cn2c(n1)CN(Cc1ccccn1)CC2)C1CCC1`: the INHIBITION worked out at -8.94%.
To `N[C@H]1CN(C(=O)c2ccc3[nH]c(=O)c(=O)[nH]c3c2)C[C@@H]1c1ccccc1` belongs 34.1%; to `CC(C)c1noc(CCCC(=O)NC2CCS(=O)(=O)C2)n1` (stereo not given), -7.46%.
To `CC(C)[C@@H]1CN(C(=O)CN(C)Cc2ccccc2)C[C@H]1C(=O)O` belongs 47.9%.
To `O=C(CC1CCCC1)N1C[C@@H]2CCN(c3cccnc3)C[C@@H]2C1` belongs 60.7%; to `O=C(NCCS(=O)(=O)N1CCc2ccccc21)c1c(O)cc(F)cc1F`, 42%.
Consider `CCc1ccc(CN2C[C@H](OCC(=O)N(C)C)[C@H]3COC[C@H]32)o1`, for which the INHIBITION is reported as 26.5%.
Regarding `Cc1ccc(S(N)(=O)=O)cc1C(=O)NC1CCCN(C)C1` (stereo not given), the INHIBITION is listed as 3.46%.
On to `Cc1nn(C(C)C)c(C)c1NC(=O)Nc1cccnc1N1CCCC1`, for which the INHIBITION is given as 26.9%.
With `Cc1nc(-c2ccsc2)ccc1C(=O)NC(C)CN1CCOCC1` (stereo not given), the INHIBITION amounted to -4.43%.
For the compound `Cn1cnc2c1CCN(Cc1csc(-c3ccco3)n1)C2`, the INHIBITION is listed as 5.8%.
Then `CCCC1CCCN(C(=O)CCn2cccn2)CC1` (stereo not given), with 30.76%; and `CCOC(CC)C(=O)NCCC(=O)N1CCN(c2ccccn2)CC1` (stereo not given), with -36.3%.
Then `COc1ccc2c(c1)C(C(=O)N(C)CCc1cnn(C)c1)CC(=O)N2` (stereo not given), with 82.3%.
For the compound `Cc1cc(C(NC(=O)CNS(C)(=O)=O)C(C)C)c(C)s1` (stereo not given), the INHIBITION is 22.3%.
Take `CN(C)C(=O)CCC1CCCN(Cc2ccc(-c3cccnc3)cc2)C1` (stereo not given): the INHIBITION is 29.8%.
To `O=S(=O)(c1ccc(F)cc1)N1CCCC(c2nccs2)C1` (stereo not given) belongs 13.5%; to `O=C(O)CC(NC(=O)c1ccccc1OC(F)F)c1cccs1` (stereo not given), 68.8%; to `Cc1ccccc1CN(C)C(=O)CN1CCOC(Cn2cccn2)C1` (stereo not given), -4.16%.
Turning to `c1csc(-c2noc(C3CN(Cc4ccc5c(c4)CCO5)C3)n2)c1`, the INHIBITION stood at 52.5%.
Consider `CN1CCCC1c1ccnc(-c2ccccc2)n1` (stereo not given), for which the INHIBITION was -24.4%.
Take `CC(C)CS(=O)(=O)N1CCC2(CN(c3cccc(F)c3)C(=O)CN2C)C1` (stereo not given): the INHIBITION was 55.5%.
Take `CN1CCN(c2cc(NC(=O)Cn3ccc4ccccc43)ncn2)CC1`: the INHIBITION stood at 60.1%.
Then `O=C(c1ccccc1F)N1CCC2(CC1)CC(N1CCCC1)CO2` (stereo not given), with 44.8%; and `O=C(c1ccn(COc2ccc(F)cc2)n1)N1CCCC1`, with -28%; and `CCCN1CCC(c2nc3ccc(-c4cccc(OC)c4)cn3n2)CC1`, with 82.9%.
Then `Cc1cccc(CN2CC3(CCN(Cc4ccco4)CC3)OCC2=O)n1`, with -16.2%; and `CC(C)N1CCC(C(=O)N(C)CC(=O)c2ccc(O)cc2)CC1`, with 23.6%.
For the compound `c1csc(NCc2n[nH]c3c2CCN(CC2CC2)C3)n1`, the INHIBITION is given as 41.2%.
To `Cc1cccnc1CN(C)c1ncnc2[nH]ccc12` belongs -76.9%; to `CC(C(=O)N1CCn2cncc2C1)N1CCCC1` (stereo not given), 47.9%; to `Cc1nccn1CC1CCN(C(=O)c2cccs2)CC1`, 14.2%.
For `CCNC(=O)NCCCn1nc2ccccn2c1=O`, the INHIBITION was found to be -12.2%.
As to `CC(C)c1nc(-c2ccnc(N3CCNCC3)n2)no1`, the INHIBITION was found to be 18.2%.
Then `CCc1n[nH]c(C2CN(C(=O)c3ccc4c(c3)CCC4)CCO2)n1` (stereo not given), with -12.1%; and `Nc1nc2c(c(NCc3ccc(C(=O)N4CCCC4)cc3)n1)CCCC2`, with 63.8%; and `Cc1nccn1-c1cccc(C2CCCN(C3CCCC3)C2)n1` (stereo not given), with 36.7%.
Then `Cn1cccc1C(=O)N1CCc2ncnc(N3CCCC3)c2CC1`, with 48.9%; and `N#Cc1ccc(OC2CCN(C(=O)c3cncc(Br)c3)CC2)nc1`, with 54.5%; and `Cc1nc(CN(C)Cc2csc(-c3cccs3)n2)co1`, with 15.7%.
Regarding `Cc1cc2cccc(C(=O)N3CCOC(CCN(C)C)C3)c2o1` (stereo not given), the INHIBITION amounted to 33%.
Take `CC(C)COC1CCN(S(=O)(=O)Cc2cccc(F)c2)CC1`: the INHIBITION is on record as 20.9%.
Take `CO[C@@H]1CO[C@@]2(CCN(C(=O)COc3ccccc3C)C2)C1`: the INHIBITION was determined as 71%.
On to `c1csc(CN2CCO[C@H]3[C@H](OCC4CCCC4)CC[C@@H]32)n1`, for which the INHIBITION is listed as 41.2%.
Then `COCCNC(=O)C1CN(Cc2ccsc2)Cc2ccnn2C1` (stereo not given), with 5.36%; and `CCc1ccsc1C(=O)N1CCN(CC(C)O)CC1` (stereo not given), with -27.8%.
For the compound `CCC1CN(c2ncnc3nc[nH]c23)CCO1` (stereo not given), the INHIBITION was found to be -2.03%.
As to `Cc1nnsc1C(=O)N1CCC(c2nc3ccccc3[nH]2)CC1`, the INHIBITION is listed as 65.4%.
As for `O=C(c1ccoc1)N1CCC(NCc2ccccc2Cl)CC1`, the INHIBITION is on record as 7.81%.
To `CCn1ncc2c1C(COCC1CC1)N(C(=O)c1ccncn1)CC2` (stereo not given) belongs 9.34%; to `CNC(=O)NC(=O)C(C)N(C)CCCc1cc(-c2ccccc2)no1` (stereo not given), -14.18%; to `CCCC(NC(=O)c1ccc(C)cc1C)c1nnn[nH]1` (stereo not given), 43.1%.
For the compound `COc1ccc(C2SC(C)=Nc3c2c(=O)[nH]n3C2CCCC2)cc1O` (stereo not given), the INHIBITION is -6.09%.
Take `CN(Cc1noc(C(C)(C)C)n1)CC1CCN(CCO)CC1`: the INHIBITION is 37.5%.
Then `N#Cc1cccc(C(=O)N2CCc3c(COCC4CC4)cncc3C2)c1`, with 18.7%.
In the case of `c1csc(CN2C[C@H](OCC3CC3)[C@H]3COC[C@H]32)n1`, the INHIBITION is listed as 12.6%.
To `CCC(C)(N)c1nc(=O)c(C(C)C)c(C)[nH]1` (stereo not given) belongs 24.8%.
Then `O=C(NCc1ccccn1)NC1CCCN(c2ncccn2)C1` (stereo not given), with 23%; and `CCc1ncc(C(=O)N2CC(N3CCCCC3)C2)cn1`, with 13.9%.
To `Cc1cnc(N2C(=O)CSC2c2ccc(F)cc2)s1` (stereo not given) belongs 44.8%.

These data come from ChEMBL document CHEMBL4513216, “Probing the Open Global Health Chemical Diversity Library for Multistage-Active Starting Points for Next-Generation Antimalarials” (ACS Infect Dis, 2020).
